Measurements from publication PMC7862700, “An all-to-all approach to the identification of sequence-specific readers for epigenetic DNA modifications on cytosine”.

Legend:
Assay in all cases: DAPPL (digital affinity profiling via proximity ligation, sequencing); 10 mM Tris-HCl pH 7.5, 50 mM NaCl, 1 mM DTT, 4% glycerol, room temperature, 30 min; GST-TFs on glutathione beads, 16-mer random dsDNA library, 0.1% formaldehyde crosslink after washing; high values mean tight binding
FEV = molecular target: T1, FEV (Homo sapiens, UniProt Q99581 1-238); conditions: protein: recombinant; tags: N-terminal GST; dsDNA, one strand shown
T1 sequence: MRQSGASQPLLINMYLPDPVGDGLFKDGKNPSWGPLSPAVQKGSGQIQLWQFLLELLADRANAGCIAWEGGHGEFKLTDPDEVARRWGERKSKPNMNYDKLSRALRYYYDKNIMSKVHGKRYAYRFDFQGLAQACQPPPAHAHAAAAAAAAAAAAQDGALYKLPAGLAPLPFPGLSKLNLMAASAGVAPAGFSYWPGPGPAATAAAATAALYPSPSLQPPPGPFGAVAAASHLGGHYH
Outline: (§1)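 Each value of binding signal is a hexamer's read frequency for a factor divided by the same hexamer's frequency in the tag-only sample. Barcoded, bead-captured GST fusions of human transcription factors made in yeast were pooled with that sample and incubated with 200 nmole of a random double-stranded 16-mer DNA library in Tris/NaCl/DTT/glycerol buffer at room temperature for 30 min. Washing, 0.1% formaldehyde crosslinking, proximity ligation, PCR and Illumina NextSeq500 sequencing followed.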

ETV5 = ETV5 (Homo sapiens, UniProt P41161 1-510); conditions: protein: recombinant; tags: N-terminal GST; dsDNA, one strand shown
Outline: as §1

HSF1 = HSF1 (Homo sapiens, UniProt Q00613 1-529); conditions: protein: recombinant; tags: N-terminal GST; chain copies: 3; dsDNA, one strand shown
Outline: as §1

SPIC = molecular target: T2, SPIC (Homo sapiens, UniProt Q8N5J4 1-248); conditions: protein: recombinant; tags: N-terminal GST; dsDNA, one strand shown
T2 sequence: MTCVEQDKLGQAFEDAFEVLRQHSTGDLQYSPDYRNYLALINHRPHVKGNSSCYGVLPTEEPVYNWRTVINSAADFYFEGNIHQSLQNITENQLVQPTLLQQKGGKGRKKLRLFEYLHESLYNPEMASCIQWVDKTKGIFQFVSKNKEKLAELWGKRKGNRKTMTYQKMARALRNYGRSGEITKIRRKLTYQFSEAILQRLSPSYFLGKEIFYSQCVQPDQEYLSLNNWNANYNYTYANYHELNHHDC
Outline: as §1

ELF4 = ELF4 (Homo sapiens, UniProt Q99607 1-663); conditions: protein: recombinant; tags: N-terminal GST; dsDNA, one strand shown
Outline: as §1

ELK4 = molecular target: T3, ELK4 (Homo sapiens, UniProt P28324-2 1-405); conditions: protein: recombinant; tags: N-terminal GST; dsDNA, one strand shown
T3 sequence: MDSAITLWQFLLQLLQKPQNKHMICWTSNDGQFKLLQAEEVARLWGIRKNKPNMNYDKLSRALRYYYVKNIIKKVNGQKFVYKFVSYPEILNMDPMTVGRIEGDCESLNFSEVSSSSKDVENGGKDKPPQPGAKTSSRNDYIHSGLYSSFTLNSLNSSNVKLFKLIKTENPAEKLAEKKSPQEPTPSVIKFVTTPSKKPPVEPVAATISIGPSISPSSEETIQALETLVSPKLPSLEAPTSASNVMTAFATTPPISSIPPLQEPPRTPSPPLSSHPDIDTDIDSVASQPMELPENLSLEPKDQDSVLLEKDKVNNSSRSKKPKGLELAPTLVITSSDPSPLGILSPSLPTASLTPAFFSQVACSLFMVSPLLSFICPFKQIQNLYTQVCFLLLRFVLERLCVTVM
Outline: as §1

ETV2 = molecular target: T4, ETV2 (Homo sapiens, UniProt O00321 1-342); conditions: protein: recombinant; tags: N-terminal GST; dsDNA, one strand shown
T4 sequence: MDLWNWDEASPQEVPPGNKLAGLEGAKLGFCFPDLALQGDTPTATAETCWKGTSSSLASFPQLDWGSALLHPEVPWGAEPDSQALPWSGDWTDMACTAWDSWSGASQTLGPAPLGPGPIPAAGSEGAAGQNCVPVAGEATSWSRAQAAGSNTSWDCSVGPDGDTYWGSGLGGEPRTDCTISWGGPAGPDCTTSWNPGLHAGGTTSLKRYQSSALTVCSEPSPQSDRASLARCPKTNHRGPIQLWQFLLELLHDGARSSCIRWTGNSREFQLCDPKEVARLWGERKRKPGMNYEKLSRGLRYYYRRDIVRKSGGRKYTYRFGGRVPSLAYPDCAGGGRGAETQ
Outline: as §1

ELF3 = molecular target: T5, ELF3 (Homo sapiens, UniProt P78545 1-371); conditions: protein: recombinant; tags: N-terminal GST; dsDNA, one strand shown
T5 sequence: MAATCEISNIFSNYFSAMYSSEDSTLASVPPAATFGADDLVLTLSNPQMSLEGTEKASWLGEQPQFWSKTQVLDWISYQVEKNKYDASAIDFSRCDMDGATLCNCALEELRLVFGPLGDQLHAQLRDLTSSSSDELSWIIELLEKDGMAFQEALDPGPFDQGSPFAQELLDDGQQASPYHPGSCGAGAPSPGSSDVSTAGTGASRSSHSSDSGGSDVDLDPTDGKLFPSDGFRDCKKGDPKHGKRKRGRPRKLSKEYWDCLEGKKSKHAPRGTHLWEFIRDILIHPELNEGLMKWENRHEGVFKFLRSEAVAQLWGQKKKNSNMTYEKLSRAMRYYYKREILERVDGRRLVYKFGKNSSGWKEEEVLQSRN
Outline: as §1

CRX = CRX (Homo sapiens, UniProt O43186 1-299); conditions: protein: recombinant; tags: N-terminal GST; dsDNA, one strand shown
Outline: as §1

ETV1 = ETV1 (Homo sapiens, UniProt P50549 1-477); conditions: protein: recombinant; tags: N-terminal GST; dsDNA, one strand shown
Outline: as §1

ERF = molecular target: T6, ERF (Homo sapiens, UniProt P50548 1-548); conditions: protein: recombinant; tags: N-terminal GST; dsDNA, one strand shown
T6 sequence: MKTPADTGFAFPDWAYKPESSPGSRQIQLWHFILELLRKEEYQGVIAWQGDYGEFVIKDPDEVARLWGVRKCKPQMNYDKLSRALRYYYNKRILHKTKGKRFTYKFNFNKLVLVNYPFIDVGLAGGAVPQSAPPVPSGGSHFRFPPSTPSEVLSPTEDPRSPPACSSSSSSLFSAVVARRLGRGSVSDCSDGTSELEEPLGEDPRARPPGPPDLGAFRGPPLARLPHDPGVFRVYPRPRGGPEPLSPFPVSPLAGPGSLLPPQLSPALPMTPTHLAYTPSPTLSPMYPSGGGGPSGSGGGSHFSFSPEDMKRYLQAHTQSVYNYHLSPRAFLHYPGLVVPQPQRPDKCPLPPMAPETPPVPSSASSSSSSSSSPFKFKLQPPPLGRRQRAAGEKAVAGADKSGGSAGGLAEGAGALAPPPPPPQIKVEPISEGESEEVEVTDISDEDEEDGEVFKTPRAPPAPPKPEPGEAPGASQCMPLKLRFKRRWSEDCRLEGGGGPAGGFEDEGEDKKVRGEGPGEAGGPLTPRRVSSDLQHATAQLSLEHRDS
Outline: as §1

ETV3L = molecular target: T7, ETV3L (Homo sapiens, UniProt Q6ZN32 1-361); conditions: protein: recombinant; tags: N-terminal GST; dsDNA, one strand shown
T7 sequence: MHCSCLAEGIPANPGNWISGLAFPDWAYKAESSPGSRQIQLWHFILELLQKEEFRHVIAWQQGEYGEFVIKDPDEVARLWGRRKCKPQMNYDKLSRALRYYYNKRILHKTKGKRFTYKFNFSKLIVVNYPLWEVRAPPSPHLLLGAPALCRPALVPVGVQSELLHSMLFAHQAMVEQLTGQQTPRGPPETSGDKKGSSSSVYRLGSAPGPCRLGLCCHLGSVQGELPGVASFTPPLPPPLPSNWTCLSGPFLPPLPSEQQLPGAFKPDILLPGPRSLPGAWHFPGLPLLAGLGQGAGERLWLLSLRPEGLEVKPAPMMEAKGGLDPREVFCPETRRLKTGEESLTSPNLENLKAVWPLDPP
Outline: as §1

ETS2 = molecular target: T8, ETS2 (Homo sapiens, UniProt P15036 1-469); conditions: protein: recombinant; tags: N-terminal GST; dsDNA, one strand shown
T8 sequence: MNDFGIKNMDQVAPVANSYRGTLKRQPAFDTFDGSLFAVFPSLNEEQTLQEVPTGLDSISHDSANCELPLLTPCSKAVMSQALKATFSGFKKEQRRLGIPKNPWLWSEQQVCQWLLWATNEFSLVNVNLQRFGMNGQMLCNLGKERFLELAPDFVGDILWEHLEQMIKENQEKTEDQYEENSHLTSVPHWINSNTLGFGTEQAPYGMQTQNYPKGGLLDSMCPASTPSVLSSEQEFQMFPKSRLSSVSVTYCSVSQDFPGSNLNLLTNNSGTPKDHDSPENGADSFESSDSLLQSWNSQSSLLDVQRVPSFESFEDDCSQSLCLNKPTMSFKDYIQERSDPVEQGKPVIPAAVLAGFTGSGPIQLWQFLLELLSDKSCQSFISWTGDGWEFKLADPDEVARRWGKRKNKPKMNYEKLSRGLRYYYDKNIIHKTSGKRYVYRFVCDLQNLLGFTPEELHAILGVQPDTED
Outline: as §1

SPDEF = molecular target: T9, SPDEF (Homo sapiens, UniProt O95238 1-335); conditions: protein: recombinant; tags: N-terminal GST; dsDNA, one strand shown
T9 sequence: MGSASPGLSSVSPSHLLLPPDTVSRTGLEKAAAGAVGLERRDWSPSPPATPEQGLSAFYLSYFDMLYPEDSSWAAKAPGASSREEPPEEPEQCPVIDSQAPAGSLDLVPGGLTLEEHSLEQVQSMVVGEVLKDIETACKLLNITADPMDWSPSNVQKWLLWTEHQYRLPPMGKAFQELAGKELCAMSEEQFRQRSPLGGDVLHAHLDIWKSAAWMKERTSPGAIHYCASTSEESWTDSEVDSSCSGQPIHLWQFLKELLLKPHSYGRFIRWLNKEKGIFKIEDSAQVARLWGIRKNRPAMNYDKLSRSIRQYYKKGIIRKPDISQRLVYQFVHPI
Outline: as §1

ETV7 = molecular target: T10, ETV7 (Homo sapiens, UniProt Q9Y603 1-341); conditions: protein: recombinant; tags: N-terminal GST; dsDNA, one strand shown
T10 sequence: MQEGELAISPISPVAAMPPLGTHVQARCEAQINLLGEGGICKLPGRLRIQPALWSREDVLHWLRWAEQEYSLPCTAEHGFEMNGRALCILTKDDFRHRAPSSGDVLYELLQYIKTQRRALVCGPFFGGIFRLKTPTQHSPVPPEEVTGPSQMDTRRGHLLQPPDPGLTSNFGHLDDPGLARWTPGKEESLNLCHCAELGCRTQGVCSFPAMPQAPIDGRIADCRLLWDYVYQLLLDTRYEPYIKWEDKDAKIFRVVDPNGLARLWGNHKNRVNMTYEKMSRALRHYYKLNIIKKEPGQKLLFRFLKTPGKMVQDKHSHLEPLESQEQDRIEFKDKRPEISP
Outline: as §1

ELF5 = molecular target: T11, ELF5 (Homo sapiens, UniProt Q9UKW6-2 1-255); conditions: protein: recombinant; tags: N-terminal GST; dsDNA, one strand shown
T11 sequence: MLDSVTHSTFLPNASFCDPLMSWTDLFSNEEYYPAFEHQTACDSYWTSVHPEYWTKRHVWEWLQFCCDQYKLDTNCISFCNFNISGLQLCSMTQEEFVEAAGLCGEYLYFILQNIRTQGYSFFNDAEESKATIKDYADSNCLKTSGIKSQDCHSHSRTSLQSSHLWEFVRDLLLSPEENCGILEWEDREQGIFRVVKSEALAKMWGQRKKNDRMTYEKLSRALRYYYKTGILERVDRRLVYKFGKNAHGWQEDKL
Outline: as §1

ETV3 = molecular target: T12, ETV3 (Homo sapiens, UniProt P41162-2 1-143); conditions: protein: recombinant; tags: N-terminal GST; dsDNA, one strand shown
T12 sequence: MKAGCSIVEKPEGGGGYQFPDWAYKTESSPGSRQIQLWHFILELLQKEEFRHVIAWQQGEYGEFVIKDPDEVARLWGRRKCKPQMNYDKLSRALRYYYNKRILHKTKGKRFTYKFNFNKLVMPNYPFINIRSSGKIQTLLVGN
Outline: as §1

ETV6 = ETV6 (Homo sapiens, UniProt P41212 1-452); conditions: protein: recombinant; tags: N-terminal GST; dsDNA, one strand shown
Outline: as §1

ETV5, sequence (P41161 whole entry): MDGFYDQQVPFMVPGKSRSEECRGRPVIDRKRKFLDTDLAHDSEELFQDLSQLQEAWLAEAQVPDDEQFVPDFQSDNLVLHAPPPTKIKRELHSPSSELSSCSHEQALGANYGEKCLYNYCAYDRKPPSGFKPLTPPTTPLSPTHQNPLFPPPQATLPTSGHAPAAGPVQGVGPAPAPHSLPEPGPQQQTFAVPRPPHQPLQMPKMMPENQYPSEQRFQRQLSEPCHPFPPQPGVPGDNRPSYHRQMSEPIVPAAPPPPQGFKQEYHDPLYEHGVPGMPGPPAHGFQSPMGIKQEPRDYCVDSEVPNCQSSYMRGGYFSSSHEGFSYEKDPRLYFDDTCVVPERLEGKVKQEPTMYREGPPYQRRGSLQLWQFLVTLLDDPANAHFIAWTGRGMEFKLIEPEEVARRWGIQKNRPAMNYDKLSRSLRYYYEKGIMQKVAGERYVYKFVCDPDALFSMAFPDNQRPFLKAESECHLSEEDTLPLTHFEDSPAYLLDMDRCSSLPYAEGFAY
ETV1, sequence (P50549 whole entry): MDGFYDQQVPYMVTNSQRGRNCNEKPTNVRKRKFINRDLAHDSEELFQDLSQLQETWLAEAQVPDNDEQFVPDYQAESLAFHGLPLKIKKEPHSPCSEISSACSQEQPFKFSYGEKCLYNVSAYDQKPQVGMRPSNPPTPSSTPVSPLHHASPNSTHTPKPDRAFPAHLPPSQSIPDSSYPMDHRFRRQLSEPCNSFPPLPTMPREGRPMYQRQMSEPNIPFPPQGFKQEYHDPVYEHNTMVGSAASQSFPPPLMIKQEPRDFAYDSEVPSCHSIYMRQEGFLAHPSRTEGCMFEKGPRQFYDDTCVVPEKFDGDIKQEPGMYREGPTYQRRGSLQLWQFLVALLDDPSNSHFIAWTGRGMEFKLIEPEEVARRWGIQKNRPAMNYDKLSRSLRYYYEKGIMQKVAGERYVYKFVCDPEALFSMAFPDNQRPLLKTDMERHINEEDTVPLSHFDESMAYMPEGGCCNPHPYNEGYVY
ETV6, sequence (P41212 whole entry): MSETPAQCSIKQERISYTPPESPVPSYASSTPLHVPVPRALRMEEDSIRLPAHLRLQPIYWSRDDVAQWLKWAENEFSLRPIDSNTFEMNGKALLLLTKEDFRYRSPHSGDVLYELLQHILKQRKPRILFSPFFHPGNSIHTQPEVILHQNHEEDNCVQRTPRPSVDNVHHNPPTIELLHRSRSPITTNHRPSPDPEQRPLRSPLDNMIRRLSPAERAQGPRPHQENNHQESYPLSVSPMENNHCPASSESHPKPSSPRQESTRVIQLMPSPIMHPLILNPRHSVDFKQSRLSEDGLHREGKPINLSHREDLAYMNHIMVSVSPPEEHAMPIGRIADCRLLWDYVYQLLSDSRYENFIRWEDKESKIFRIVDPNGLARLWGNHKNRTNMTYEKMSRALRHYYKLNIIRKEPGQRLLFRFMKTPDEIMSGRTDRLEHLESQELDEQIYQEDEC
CRX, sequence (O43186 whole entry): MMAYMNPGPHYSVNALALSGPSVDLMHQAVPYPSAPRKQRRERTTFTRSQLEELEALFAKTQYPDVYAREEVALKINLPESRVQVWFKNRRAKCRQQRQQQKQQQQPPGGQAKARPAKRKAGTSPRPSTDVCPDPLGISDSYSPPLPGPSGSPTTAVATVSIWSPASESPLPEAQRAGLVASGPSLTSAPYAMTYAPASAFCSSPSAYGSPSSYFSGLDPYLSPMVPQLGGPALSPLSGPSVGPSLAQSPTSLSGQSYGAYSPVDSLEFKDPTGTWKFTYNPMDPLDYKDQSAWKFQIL
ELF4, sequence (Q99607 whole entry): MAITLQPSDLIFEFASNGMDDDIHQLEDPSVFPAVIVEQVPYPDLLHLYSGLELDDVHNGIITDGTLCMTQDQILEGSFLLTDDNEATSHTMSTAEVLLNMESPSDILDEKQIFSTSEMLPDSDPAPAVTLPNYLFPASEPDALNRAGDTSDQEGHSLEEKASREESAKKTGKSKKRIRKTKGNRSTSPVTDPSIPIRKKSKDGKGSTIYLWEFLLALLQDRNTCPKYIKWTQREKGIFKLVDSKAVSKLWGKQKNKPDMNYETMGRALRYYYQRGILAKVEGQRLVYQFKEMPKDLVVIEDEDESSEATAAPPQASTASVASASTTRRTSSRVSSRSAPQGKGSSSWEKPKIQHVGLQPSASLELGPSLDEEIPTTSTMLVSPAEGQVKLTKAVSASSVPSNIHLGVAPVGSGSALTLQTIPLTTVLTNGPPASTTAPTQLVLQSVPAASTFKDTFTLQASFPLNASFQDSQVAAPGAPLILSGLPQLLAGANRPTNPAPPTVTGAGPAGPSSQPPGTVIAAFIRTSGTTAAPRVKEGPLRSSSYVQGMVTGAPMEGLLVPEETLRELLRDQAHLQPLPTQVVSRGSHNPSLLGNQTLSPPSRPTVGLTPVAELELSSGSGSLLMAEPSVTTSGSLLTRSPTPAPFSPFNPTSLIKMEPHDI
HSF1, sequence (Q00613 whole entry): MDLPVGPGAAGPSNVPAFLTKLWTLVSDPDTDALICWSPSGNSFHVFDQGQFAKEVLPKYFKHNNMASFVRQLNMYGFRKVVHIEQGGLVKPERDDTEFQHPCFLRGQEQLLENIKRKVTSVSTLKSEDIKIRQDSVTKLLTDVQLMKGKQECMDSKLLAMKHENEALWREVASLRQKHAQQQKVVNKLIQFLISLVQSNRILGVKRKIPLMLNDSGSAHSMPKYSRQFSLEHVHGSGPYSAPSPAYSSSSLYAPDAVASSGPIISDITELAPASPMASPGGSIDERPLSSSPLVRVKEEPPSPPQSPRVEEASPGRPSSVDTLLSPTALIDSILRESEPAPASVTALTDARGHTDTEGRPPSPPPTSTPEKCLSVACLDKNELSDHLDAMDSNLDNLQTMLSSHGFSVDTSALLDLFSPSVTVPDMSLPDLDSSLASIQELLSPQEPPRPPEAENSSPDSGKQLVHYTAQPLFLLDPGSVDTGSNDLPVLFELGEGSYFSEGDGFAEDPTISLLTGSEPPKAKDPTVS

Q: TGGATG was tested. Which binding signal (FEV) did it give?
A: The binding signal was 1.35 fold enrichment (6-mer frequency, TF over GST control).

Q: And the binding signal (ETV5)?
A: Its binding signal is 1.42 fold enrichment (6-mer frequency, TF over GST control).

Q: What about the binding signal (HSF1) of the same sequence?
A: The binding signal was 1.52 fold enrichment (6-mer frequency, TF over GST control).

Q: What about the binding signal (SPIC) of the same sequence?
A: The binding signal was 1.46 fold enrichment (6-mer frequency, TF over GST control).

Q: What about the binding signal (ELF4) of the same sequence?
A: Its binding signal is 1.49 fold enrichment (6-mer frequency, TF over GST control).

Q: And the binding signal (ELK4)?
A: The binding signal was 1.23 fold enrichment (6-mer frequency, TF over GST control).

Q: What about the binding signal (ETV2) of the same sequence?
A: Its binding signal is 1.49 fold enrichment (6-mer frequency, TF over GST control).

Q: And the binding signal (ELF3)?
A: The binding signal was 1.65 fold enrichment (6-mer frequency, TF over GST control).

Q: And the binding signal (CRX)?
A: The binding signal was 1.45 fold enrichment (6-mer frequency, TF over GST control).

Q: And the binding signal (ETV1)?
A: Its binding signal is 1.54 fold enrichment (6-mer frequency, TF over GST control).

Q: What about the binding signal (ERF) of the same sequence?
A: The binding signal was 1.46 fold enrichment (6-mer frequency, TF over GST control).

Q: What about the binding signal (ETV3L) of the same sequence?
A: Its binding signal is 1.53 fold enrichment (6-mer frequency, TF over GST control).

Q: What about the binding signal (ETS2) of the same sequence?
A: Its binding signal is 1.4 fold enrichment (6-mer frequency, TF over GST control).

Q: And the binding signal (SPDEF)?
A: Its binding signal is 1.53 fold enrichment (6-mer frequency, TF over GST control).

Q: What about the binding signal (ETV7) of the same sequence?
A: Its binding signal is 1.68 fold enrichment (6-mer frequency, TF over GST control).

Q: What about the binding signal (ELF5) of the same sequence?
A: Its binding signal is 1.45 fold enrichment (6-mer frequency, TF over GST control).

Q: What about the binding signal (ETV3) of the same sequence?
A: The binding signal was 1.57 fold enrichment (6-mer frequency, TF over GST control).

Q: What about the binding signal (ETV6) of the same sequence?
A: The binding signal was 1.44 fold enrichment (6-mer frequency, TF over GST control).
